From PubChem BioAssay AID372 (MTDP, 2006)
The whole screen tested about 100,000 compounds, of which about 770 (0.77%) were called active. For the sample, actives were picked, then their nearest neighbours and some compounds at random. A number with no mark means an inactive call. Rule as the data show it: active = inhibition above about 50%; inactive = the rest.

target: Gag-Pol polyprotein (Human immunodeficiency virus type 1 group M subtype B (isolate HXB2)) (UniProt P04585); assay: RNase H inhibition, HIV 1 Gag Pol polyprotein, FRET biochemical assay, screening (AID 372); conditions: HIV-1 RT RNase H, FRET RNA/DNA substrate fluorescence; at 10 µM; hits give high values

SMILES	inhibition
COc1cccc(C(=O)N2c3cc(OC)ccc3-c3c(ssc3=S)C2(C)C)c1	54% (active)
S=C(NCc1ccccc1)N/N=C/c1cccc(OCc2ccccc2)c1	12%
COc1ccc(/C=C/c2ccc3ccccc3n2)cc1	17%
COc1cc(Br)ccc1OCC(=O)N=Nc1c(O)n(C)c2c(C)cccc12	52% (active)
COc1ccc(/C=N/NC(=S)Nc2cccc(C)c2)c2ccccc12	5%
C=CCc1cccc(/C=N/c2nc3ccccc3n2CCC)c1O	17%
C=CCn1cc(/C=c2\sc3n(c2=O)C(c2ccc(OC)cc2)C(C(=O)OCC)=C(C)N=3)c2ccccc21 (stereo not drawn)	15%
Cc1ccc2nc(-c3ccc(NC(=O)/C=C\c4ccccc4)cc3)oc2c1	40%
COc1ccc(CNC(=O)C(=O)Nc2ccccc2F)cc1	15%
Cc1ccccc1OCC(=O)Nc1cccc(-c2nc3cc(Cl)ccc3o2)c1C	15%
O=C(NC(=S)Nc1cc([N+](=O)[O-])ccc1F)c1cccc(I)c1	4%
O=C(O)c1cccc(C(=O)O)c1N(c1ccccc1)c1ccccc1	40%
CCOc1ccccc1NC(=O)CCCN1C(=O)/C(=C/c2ccc(C)cc2)SC1=S	27%
Cc1ccc(S(=O)(=O)Nc2ccccn2)cc1C	0%
Nc1c(Cl)cc(Br)c2c1C(=O)c1ccccc1C2=O	6%
Cc1cc(/C=C2/SC(=S)NC2=O)c(C)n1-c1ccc(Cl)cc1	2%
O=C(Nc1ccc(N2CCOCC2)c(Cl)c1)c1cc([N+](=O)[O-])ccc1Cl	24%
COc1cccc(N2C(=O)/C(=C/c3ccc(O)c(O)c3)SC2=S)c1	75% (active)
COc1ccc(CN(CCC(c2ccccc2OC)C2CCOC(C)(C)C2)C(C)=O)cc1 (stereo not drawn)	17%
Cc1cc(Cl)ccc1NC(=O)CN(c1cccc(Br)c1)S(C)(=O)=O	12%
CC(C)(C)c1ccc(C(C)(C)C)c(Oc2ccccc2)c1O	8%
CCOc1ccc(N2C(=O)NC(=O)/C(=C/c3cccc4ccccc34)C2=O)cc1	73% (active)
C=CCN1C(=O)C(O)=C(C(C)=O)C1c1ccc(Br)cc1 (stereo not drawn)	8%
O=C(CSc1nnnn1-c1ccccc1)Nc1ccc(C(=O)O)cc1	0%
COc1ccc(OC(C)C(=O)Nc2ccc(F)cc2)cc1 (stereo not drawn)	0%

SMILES	inhibition
Cc1ccc(/C=C2\SC(=S)N(CCC(=O)Nc3cc(Cl)ccc3O)C2=O)cc1	10%
Cc1cccc(-n2c(O)c(/C=C3\C=CC=N3)c(=O)[nH]c2=S)c1	11%
O=C(Nc1ccc2oc(-c3ccc(Br)cc3)nc2c1)c1ccc(Cl)c([N+](=O)[O-])c1	58% (active)
COc1ccc2ccccc2c1/C=C1/C(=O)NC(=O)N(Cc2ccco2)C1=O	50% (active)
CS(=O)(=O)N(Cc1ccc(C(=O)Nc2cccc(C(F)(F)F)c2)cc1)c1ccccc1	58% (active)
O=C(N=Nc1c(O)[nH]c2ccc(Br)cc12)C1COc2cc3ccccc3cc2O1 (stereo not drawn)	4%
CC(=O)N1N=C(c2ccc(N(C)C)cc2)CC1c1ccccc1 (stereo not drawn)	11%
O=C(Nc1nccs1)c1sc2ccccc2c1Cl	7%
Oc1ccc(C=Nc2ccc(O)cc2)cc1	4%
O=C1NC(=S)N(c2ccc(Cl)cc2)C(=O)/C1=C\c1ccc(Cl)s1	8%
COc1cc(C(=O)NN2C(=O)/C(=C/c3ccccc3)SC2=S)ccc1O	4%
O=C1NC(=O)N(c2ccc(Cl)cc2)C(=O)/C1=C/c1cccn1-c1ccccc1	12%
O=C1C(Cc2ccccc2)S/C(=N/N=C/c2cccc([N+](=O)[O-])c2)N1c1ccccc1 (stereo not drawn)	20%
O=C(CSc1n[nH]c(-c2ccncc2)n1)c1ccc(O)cc1O	15%
Nc1cccc(-c2nnc(-c3ccccc3)o2)c1	3%
O=C(CCCN1C(=O)/C(=C/c2ccccc2Cl)SC1=S)Nc1cccc(F)c1	14%
O=C(N/N=C/c1ccccc1[N+](=O)[O-])c1ccc(O)c(O)c1	51% (active)
O=C(Nc1cnc2ccccc2c1)C1COc2ccccc2O1 (stereo not drawn)	3%
Cc1cc(NC(=O)c2ccc(-c3ccc(Cl)cc3)o2)ccc1NC(=O)c1ccco1	11%
CCOC(=O)C1=NN(c2ccccc2)C(=O)/C1=C\c1ccc(F)cc1	0%
N#C/C(=C/c1ccc(Cl)cc1)C(=O)Nc1cccc(Br)c1	15%
COc1ccc(/C=N/NC(=O)CN2CCSCC2)c(C)c1C	7%
Cc1c(NC(=O)c2cc([N+](=O)[O-])ccc2Cl)cccc1-c1nc2ccccc2s1	6%
Nc1cc(=O)[nH]c(SCC(=O)c2ccc(O)c(O)c2)n1	8%
Cc1cccc2c1[nH]c1nc(N/N=C\c3cccc(O)c3)nnc12	14%

SMILES	inhibition
Cc1ccccc1C(=O)Nc1ccc2c(c1)C(=O)c1ccccc1C2=O	18%
COc1ccc(CNC(=O)CSc2nc3ccccc3[nH]2)cc1	3%
Nc1[nH]n(-c2ccccc2)c(=O)c1N=Nc1ccc(Cl)cc1	9%
COc1cccc(COc2cc3oc(=O)c4c(c3cc2Cl)CCCC4)c1	12%
COc1ccccc1OCC(=O)N/N=C/c1ccc(C)cc1C	11%
CCOc1cc(C(=S)N2CCCCC2)cc(Br)c1O	56% (active)
Cc1cc([N+](=O)[O-])ccc1NC(=O)c1ccccc1	11%
O=C(/C=C/c1ccco1)/C=C/c1ccc(-c2ccc(Br)cc2)o1	33%
C/C=C/c1ccc(OCCOCCOc2cccc(C)c2C)c(OC)c1	15%
Cc1cc(C)n(C(=O)C(C)N2C(=O)c3ccccc3C2=O)n1 (stereo not drawn)	43%
O=C(O)c1ccccc1C(=O)Nc1ncc(S(=O)(=O)c2ccc([N+](=O)[O-])cc2)s1	10%
COc1ccc(NC(=O)CSc2nc3ccc(N4C(=O)c5ccccc5C4=O)cc3s2)cc1	56% (active)
O=C(Cc1ccc(Cl)cc1)Nc1ccc2oc(-c3ccc(F)cc3)nc2c1	54% (active)
CCCCn1c(O)c(/C=C2\C=Nc3ccccc32)c(=O)[nH]c1=O	25%
Cc1ccc2cccc(OS(=O)(=O)c3cc(Cl)ccc3C)c2n1	47%
O=C1S/C(=C/c2cccc(Br)c2)C(=O)N1c1ccccc1	12%
O=c1c2ccccc2c(-c2ccccc2)nn1Cc1cccc(Br)c1	15%
CC(/C=C(\NC(=O)c1ccccc1)C(=O)N/N=C/c1cccc([N+](=O)[O-])c1)=C\c1ccccc1	6%
Cc1ccnc(NS(=O)(=O)Cc2ccccc2)c1	3%
O=[N+]([O-])c1ccc(N2CCN(S(=O)(=O)c3ccc4ccccc4c3)CC2)cc1N1CCCC1	5%
COc1ccccc1OCCOC(=O)Nc1ccc(Cl)c(Cl)c1	10%
COc1cc(/C=C2\SC(=Nc3ccc(C)c(Cl)c3)NC2=O)ccc1C	56% (active)
Cc1cccc(C)c1NC(=O)c1ccc(N(C)S(=O)(=O)c2ccccc2)cc1	57% (active)
O=C1/C(=C/c2ccc([N+](=O)[O-])cc2)C=C(c2ccccc2)N1c1ccc(O)cc1	54% (active)
Cc1ccc(C)c(OCCOc2ccc(/C=C3\SC(=S)NC3=O)cc2)c1	43%

SMILES	inhibition
Cc1cc2nc(-c3ccc(Cl)c(NC(=O)c4cc([N+](=O)[O-])ccc4Cl)c3)oc2cc1C	8%
CC(C)(C)c1cc(C(=O)Nc2nsc(-c3ccccc3)n2)cc(C(C)(C)C)c1	7%
CC1=CC(C)(C)N(C(=O)CSc2nc3ccccc3s2)c2cc(C)ccc21	20%
COc1ccc(OC)c(N(CC(=O)N(Cc2ccccc2)Cc2ccccc2)S(=O)(=O)c2ccccc2)c1	21%
CCOc1ccc(N2C(=O)NC(=O)/C(=C\c3ccccc3OC)C2=O)cc1	5%
O=C(/C=C/c1ccc(-c2ccc(Cl)cc2)o1)c1ccccc1	20%
Cc1ccc2[nH]c(=O)c(C(=O)/C=C\c3ccc(Br)cc3)c(-c3ccccc3)c2c1	28%
O=S(=O)(NC1CCCCCCC1)c1ccc(F)cc1	7%
COc1cccc(OC)c1OCC(O)CN1CCC(CN2C(=O)c3cccc4cccc(c34)C2=O)CC1 (stereo not drawn)	19%
Cc1c(NC(=O)COc2ccc(Cl)cc2Cl)cccc1-c1nc2cc(Cl)ccc2o1	54% (active)
CCOc1ccc(N2C(=O)NC(=O)/C(=C\c3ccc(Sc4ccccc4)o3)C2=O)cc1	15%
Cc1ccc(N2C(=O)NC(=O)/C(=C/c3ccc(O)c(O)c3)C2=O)cc1	33%
O=C(COc1ccccc1Cl)Nc1ccc2nn(-c3ccccc3)nc2c1	53% (active)
CCN(CC)c1ccc(-n2c(O)c(C3=c4ccccc4=NC3=O)sc2=S)cc1	50% (active)
CCN(CC)c1ccc(/C=N/NC(=O)CCC(=O)Nc2cccc(Cl)c2C)c(O)c1	6%
COc1ccc2c(c1)-c1c(ssc1=S)C(C)(C)N2C(=O)/C=C/c1ccc(OC)c(OC)c1	27%
COc1ccc(OCCOc2c(Cl)cc(/C=C3\SC(=S)NC3=O)cc2OC)cc1	47%
COc1cc([N+](=O)[O-])ccc1NC(=S)NC(=O)c1ccccc1	3%
C[n+]1cccc(C(=O)NCCOC(=O)c2ccc(F)cc2)c1	0%
CC(C(=O)O)n1c(O)c(/C=C2/C=Nc3ccccc32)sc1=S (stereo not drawn)	4%
CC1(C)CC(=O)C(C=NC2CCCCCCC2)=C(O)C1	3%
CCOC(=O)C1=c2s/c(=C\c3cccnc3)c(=O)n2C(N)=C(C#N)C1c1cccnc1 (stereo not drawn)	7%
O=C1C=CC(=NS(=O)(=O)c2cccc([N+](=O)[O-])c2)C=C1	45%
